{"source": "PubChem BioAssay AID1476", "about": "(National Center for Advancing Translational Sciences (NCATS), 2009)", "note": "In all, about 200,000 compounds went through this assay and about 4,500 (2.2%) were called active. Inconclusive results (about 12%) are left out. What follows is part of a selection rich in actives, with near analogues and random picks from the rest. Unmarked numbers belong to inactive results. Calls come from the whole dose curve; as a rule, active = well fitted inhibition curve with a large enough effect; inconclusive = small, poorly fitted or top-dose-only effect, or effect the other way; inactive = flat fitted curve, though single readings scatter. Potency is the fitted concentration of half-maximal effect."}
{"target": "Cruzipain (Trypanosoma cruzi) (UniProt P25779)", "sequence (P25779 123-467 limits assumed)": "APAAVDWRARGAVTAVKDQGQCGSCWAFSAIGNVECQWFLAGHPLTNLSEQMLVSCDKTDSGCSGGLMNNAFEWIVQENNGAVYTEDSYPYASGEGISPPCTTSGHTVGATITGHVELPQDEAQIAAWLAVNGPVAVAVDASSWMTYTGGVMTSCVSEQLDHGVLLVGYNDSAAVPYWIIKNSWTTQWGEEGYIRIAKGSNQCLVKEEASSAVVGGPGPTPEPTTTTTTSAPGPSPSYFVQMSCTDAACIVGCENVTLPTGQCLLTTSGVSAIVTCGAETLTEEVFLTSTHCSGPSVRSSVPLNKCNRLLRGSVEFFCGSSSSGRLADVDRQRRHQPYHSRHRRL", "assay": "qHTS Assay for Promiscuous and Specific Inhibitors of Cruzain (without detergent); note: nearly all actives have a fitted effect of over 40% in size;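 for max response, negative = inhibition: plate controls were enzyme without inhibitor for no effect and buffer without enzyme for full effect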", "settings": "purified cruzain, Z-FR-AMC fluorescence, no detergent", "method_in_brief": "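Detergent-free condition (0.00005% Triton X-100) in acetate buffer pH 5.5 with DTT. 1.5 nM enzyme and compound were pre-mixed 15 min, then 2 uM Z-FR-AMC substrate added; reaction progress from fluorescence change between first and third reads (60 s).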", "units": {"max response, negative = inhibition": "%"}}
{"smiles": "COc1ccc(Oc2coc3cc(OC(=O)c4cncc(Br)c4)ccc3c2=O)cc1", "max response, negative = inhibition": -23.9}
{"smiles": "CCCOC(=O)c1c(NC(=O)c2cc3nc(-c4ccc(OC)cc4)cc(C(F)(F)F)n3n2)sc2c1CCCC2", "max response, negative = inhibition": 3.32}
{"smiles": "c1ccc(-c2csc(N3CCc4ccccc4C3)n2)cc1", "Potency": "25.1 µM (active)"}
{"smiles": "O=C1CSC2(C(=O)N(Cc3ccccc3)c3ccccc32)N1c1cccc(F)c1", "note": "(stereo not given)", "max response, negative = inhibition": 2.62}
{"smiles": "Cc1ccc(CN2CCCn3nc(C(=O)NCc4ccccc4Cl)cc3C2=O)cc1", "max response, negative = inhibition": 12.6}
{"smiles": "Cc1ccc(-c2csc(NC(=O)Cc3cccs3)n2)cc1C", "max response, negative = inhibition": -12.6}
{"smiles": "CCc1ccccc1NC(=O)c1cc(-c2ccc3c(c2)OCO3)on1", "max response, negative = inhibition": -1.06}
{"smiles": "COc1cc2c(cc1OC)C(COc1ccc(F)cc1)N(C(=O)c1ccccc1F)CC2", "note": "(stereo not given)", "max response, negative = inhibition": 28.1}
{"smiles": "O=C(CCc1nc(CN2CCN(S(=O)(=O)c3ccc(Br)cc3)CC2)no1)N1CCCCC1", "max response, negative = inhibition": 27}
{"smiles": "COC(=O)c1ccccc1NC(=O)Cn1c(=O)cc(C)c2c(C)nn(-c3cccc(Cl)c3C)c21", "max response, negative = inhibition": 1.01}
{"smiles": "COc1ccc(NC(=O)Cn2c(=O)n(Cc3ccc(C(=O)NCc4ccccc4Cl)cc3)c(=O)c3ccccc32)cc1", "Potency": "10 µM (active)"}
{"smiles": "CCN(CCCNC(=O)c1cc2cc3cc(OC)ccc3nc2s1)c1ccccc1", "max response, negative = inhibition": 0.913}
{"smiles": "O=C(COc1ccc(/C=N/NC(=O)c2ccc(O)cc2)cc1)Nc1ccc([N+](=O)[O-])cc1", "max response, negative = inhibition": -9.42}
{"smiles": "CCOC(=O)c1c(-c2cccc(C)c2)csc1NC(=O)c1c(-c2ccccc2)noc1C", "Potency": "7.94 µM (active)"}
{"smiles": "COc1cccc(-c2cc(C(=O)N/N=C/c3ccc(OC)c(COC(C)=O)c3)c3ccccc3n2)c1", "max response, negative = inhibition": -16}
{"smiles": "CSCCC(NS(=O)(=O)c1ccc2c(c1)oc(=O)n2C)C(=O)NCc1ccccc1", "note": "(stereo not given)", "max response, negative = inhibition": -13}
{"smiles": "COc1ccc(-c2c3c(=O)n(C)c(=O)n(C)c3cn2NC(C)=O)cc1", "max response, negative = inhibition": -4.34}
{"smiles": "CCCOc1ccc(C(=O)Nc2ccc3oc(-c4cccc(Cl)c4Cl)nc3c2)cc1", "max response, negative = inhibition": 7.94}
{"smiles": "CCOC(=O)c1c(NC(=S)NC(=O)/C=C/c2cccs2)sc(C)c1C", "Potency": "10 µM (active)"}
{"smiles": "COc1cc(NS(=O)(=O)c2ccccc2)ccc1-n1nc(C)cc1C", "max response, negative = inhibition": 4.04}
{"smiles": "O=C(Nc1nnc(SCc2ccccc2)s1)c1ccco1", "max response, negative = inhibition": -28.7}
{"smiles": "CSc1cccc(NC(=O)CN2C(=O)CCc3cc(S(=O)(=O)N4CCCCC4)ccc32)c1", "max response, negative = inhibition": -6.74}
{"smiles": "Cc1ccc(CN2COc3cc(C)c4c(oc(=O)c5ccccc54)c3C2)cc1", "max response, negative = inhibition": -21.8}
{"smiles": "COCCOC(=O)C1=C(C)N=c2s/c(=C\\c3cccs3)c(=O)n2C1c1cccs1", "note": "(stereo not given)", "max response, negative = inhibition": 14.7}
{"smiles": "COc1ccc(OC)c(-c2csc(-c3c(N)c(C(=O)c4ccccc4)n4ccccc34)n2)c1", "max response, negative = inhibition": -9.44}
{"smiles": "COc1ccc(S(=O)(=O)NCc2cccn2Cc2cccc(C)c2)cc1Cl", "max response, negative = inhibition": 6.08}
{"smiles": "Fc1cccc(-n2ncc3c2ncn2nc(-c4ccccc4Cl)nc32)c1", "max response, negative = inhibition": -11.9}
{"smiles": "CCOc1ccc(N(CC)S(=O)(=O)N2CCCC(C(=O)NCc3ccc(Cl)cc3)C2)cc1", "note": "(stereo not given)", "max response, negative = inhibition": 19.9}
{"smiles": "Cc1ccc(NC2(C#N)C(=O)Nc3ccccc32)cc1", "note": "(stereo not given)", "max response, negative = inhibition": -4.74}
{"smiles": "Cc1cccc(NC(=O)N2CCN(C)c3ncccc32)c1C", "max response, negative = inhibition": 2.65}
{"smiles": "COc1ccccc1OCCCn1c(-c2ccc(Cl)cc2)nc2ccccc2c1=O", "max response, negative = inhibition": 3.21}
{"smiles": "COc1ccc(C2CC(c3ccccc3)=NN2C(=O)c2ccc(Cl)c([N+](=O)[O-])c2)cc1", "note": "(stereo not given)", "Potency": "10 µM (active)"}
{"smiles": "O=C(Nc1ccccc1)/C(=C/c1ccc([N+](=O)[O-])cc1)NC(=O)c1ccccc1", "Potency": "10 µM (active)"}
{"smiles": "CCc1nn(CC(=O)N2CCN(c3cc(C)ccc3C)CC2)c(=O)c2cc3occc3n12", "max response, negative = inhibition": 6.7}
{"smiles": "COc1ccc(-c2c(C)cc3oc(=O)cc(-c4ccccc4)c3c2C)cc1OC", "max response, negative = inhibition": -25.9}
{"smiles": "COc1ccc(/C=C(/CC(=O)Nc2ccc(C)cc2)c2nc3ccccc3s2)cc1", "Potency": "31.6 µM (active)"}
{"smiles": "COc1cc(NC(=O)CCNC(=O)Cn2ccc3ccccc3c2=O)cc(OC)c1OC", "max response, negative = inhibition": -10.9}
{"smiles": "COc1cccc(-n2c(=O)c3c(C)c(C(=O)N(C)C)sc3n(Cc3cccc(C)c3)c2=O)c1", "max response, negative = inhibition": -4.38}
{"smiles": "COc1ccc(-c2nc(C)c(CCNC(=O)c3ccc(C(F)(F)F)cc3)s2)cc1OC", "max response, negative = inhibition": 17.5}
{"smiles": "Cc1ccc(C(=O)COC(=O)C(Cc2c[nH]c3ccccc23)NC(=O)c2ccc(Br)cc2)cc1", "note": "(stereo not given)", "Potency": "12.6 µM (active)"}
{"smiles": "Cc1ccc(F)cc1S(=O)(=O)N1CCC(c2nc3ccccc3s2)CC1", "max response, negative = inhibition": -6.75}
{"smiles": "Cc1cc(Br)ccc1NC(=O)Cn1cnc2sc(C)c(S(=O)(=O)N3CCN(C)CC3)c2c1=O", "max response, negative = inhibition": -2.69}
{"smiles": "CCC(=O)Nc1ccc2nc(SCC(=O)N3CCc4ccccc43)sc2c1", "max response, negative = inhibition": 26.9}
{"smiles": "N#CCSc1nc2ccccc2c(=O)n1-c1ccccc1", "max response, negative = inhibition": 3.22}
{"smiles": "CN(Cc1ccccc1)C(=O)c1cn(C)c2ccc(S(=O)(=O)N3CCCCC3)cc2c1=O", "max response, negative = inhibition": -10.3}
{"smiles": "Cc1cccc(NC(=O)/C(=C\\c2ccco2)NC(=O)c2ccccc2)c1", "max response, negative = inhibition": 4.33}
{"smiles": "Cc1ccc(Nc2nc(-c3sc(NC(=O)c4ccccc4)nc3C)cs2)cc1", "Potency": "31.6 µM (active)"}
{"smiles": "Cn1nnc2c(N3CCN(c4ccccc4)CC3)ncnc21", "max response, negative = inhibition": -1.23}
{"smiles": "CCOc1ccc(Nc2oc(/C=C/c3ccc(F)cc3)nc2C#N)cc1", "max response, negative = inhibition": -13.4}
{"smiles": "Cc1ccc(OCC(=O)OCc2cc(=O)n3nc(C4CC4)sc3n2)cc1", "max response, negative = inhibition": -8.05}
{"smiles": "O=C1CC(NNc2ccccc2)C(=O)N1c1cccc(Cl)c1", "note": "(stereo not given)", "max response, negative = inhibition": -28.1}
{"smiles": "O=C(Nc1cccc([N+](=O)[O-])c1)c1ccc2c(c1)OCO2", "max response, negative = inhibition": 4.82}
{"smiles": "CCOC(=O)c1ccc(NC2=CC(c3ccc(OCC)cc3)N(c3ccc(C(=O)OCC)cc3)C2=O)cc1", "note": "(stereo not given)", "max response, negative = inhibition": -9.29}
{"smiles": "O=C(N/N=C/c1cc([N+](=O)[O-])ccc1O)/C(=C\\c1cccs1)NC(=O)c1ccccc1", "Potency": "20 µM (active)"}
{"smiles": "Cc1ccccc1CNC(=O)C1CCCN(S(=O)(=O)N(C)c2ccc(F)cc2)C1", "note": "(stereo not given)", "max response, negative = inhibition": 7.13}
{"smiles": "O=C(NCc1ccccn1)c1ccc2nc(-c3ccco3)c(-c3ccco3)nc2c1", "Potency": "25.1 µM (active)"}
{"smiles": "CC(=O)Nc1ccc(NC(=O)c2cc3sccc3n2Cc2ccc(F)cc2)cc1", "max response, negative = inhibition": 23.5}
{"smiles": "c1ccc(Nc2nc(N3CCOCC3)c3ccccc3n2)cc1", "Potency": "12.6 µM (active)"}
{"smiles": "CC(C)(C)OC(=O)N1CCC(c2c(C(=O)NCCc3ccsc3)cnn2-c2ccc(F)cc2F)CC1", "max response, negative = inhibition": -13.2}
{"smiles": "Cc1ccc(-c2nnc(Nc3cccc(Br)c3)c3ccccc23)cc1S(=O)(=O)NCC1CCCO1", "note": "(stereo not given)", "max response, negative = inhibition": -20.7}
{"smiles": "O=C(Nc1sc2c(c1-c1nc3ccccc3[nH]1)CCCC2)C1CC1", "Potency": "25.1 µM (active)"}
{"smiles": "COc1ccccc1-c1nc(C(F)(F)F)c(OC)o1", "max response, negative = inhibition": -2.62}
{"smiles": "CC(C)c1ccc(NC(=O)Cn2nnc(C(=O)NCCc3ccccc3)c2N)cc1", "Potency": "3.16 µM (active)"}
{"smiles": "O=C(Cc1ccc(-c2ccccc2)cc1)NC(c1ccccc1)c1ccccc1", "Potency": "25.1 µM (active)"}
{"smiles": "COc1ccc(CCNC(=O)CCc2c(C)nc3c(c(C)nn3-c3ccc(C)c(C)c3)c2C)c(OC)c1OC", "max response, negative = inhibition": 0.259}
{"smiles": "CC(C)(C)C(=O)c1cnc(Nc2ccccc2)s1", "max response, negative = inhibition": -10.8}
{"smiles": "CCCc1nc2ccccc2c(C(=O)OCC(=O)c2ccc3c(c2)NC(=O)CO3)c1CC", "max response, negative = inhibition": -2.97}
{"smiles": "COc1cc(CNCCSc2nnnn2C)ccc1OCc1ccc(Cl)cc1Cl", "max response, negative = inhibition": 8.01}
{"smiles": "O=C(Nc1nc2ccccc2s1)c1ccc2c(c1)OCO2", "max response, negative = inhibition": -5.87}
{"smiles": "O=C(O)c1c(CNCc2cccc(F)c2)c2ccccc2n1Cc1ccccc1", "max response, negative = inhibition": 0.0489}
{"smiles": "O=C(O)c1ccc(NC(=O)c2cccs2)cc1", "max response, negative = inhibition": -2.86}
{"smiles": "Cc1ccsc1C(=O)OCC(=O)c1cc2ccccc2o1", "max response, negative = inhibition": 2.71}
{"smiles": "C=CCCC(=O)Nc1nc(C)c(-c2csc(Nc3ccc(Cl)cc3)n2)s1", "Potency": "12.6 µM (active)"}
{"smiles": "Cc1ccc(-c2csc(NC(=O)c3cccs3)n2)cc1", "max response, negative = inhibition": 7.26}
{"smiles": "O=c1cc2nc(-c3ccccc3)nc(SCCOc3ccc(Cl)cc3)n2[nH]1", "max response, negative = inhibition": 8.61}
{"smiles": "COc1ccc(-c2c(C)cc3oc(=O)cc(-c4ccccc4)c3c2C)cc1F", "Potency": "39.8 µM (active)"}
{"smiles": "COc1ccc(-n2nc(C(=O)NCCc3ccc(Cl)cc3)c3c4ccccc4n(C)c3c2=O)cc1Cl", "max response, negative = inhibition": -5.4}
{"smiles": "Cc1ccc(C(=O)N2c3ncnn3C3(CCCCC3)[C@@H]3CCCC[C@@H]32)cc1", "max response, negative = inhibition": 9.53}
{"smiles": "Cc1cccc(N2CCN(C(=O)Cn3ncc4c5ccccc5n(C)c4c3=O)CC2C)c1", "note": "(stereo not given)", "max response, negative = inhibition": 2.09}
{"smiles": "O=C(COC(=O)CCc1c[nH]c(=O)[nH]1)Nc1ccccc1Cl", "max response, negative = inhibition": -19.9}
{"smiles": "Fc1ccc2nc(N3CCCCC3)sc2c1", "max response, negative = inhibition": 2.08}
{"smiles": "O=C(Nc1c2c(nc3ccccc13)CCCC2)c1ccccc1Br", "max response, negative = inhibition": 6.61}
{"smiles": "Cc1cccc(OCCCC(=O)Nc2sc3c(c2C(N)=O)CCC(C)C3)c1", "note": "(stereo not given)", "max response, negative = inhibition": 14.1}
{"smiles": "COc1ccccc1-c1cc(C(=O)N2CCCCC2)no1", "max response, negative = inhibition": -9.93}
{"smiles": "Cc1nc(-c2ccc(NC(=O)c3cccs3)cc2)cs1", "max response, negative = inhibition": -25.5}
{"smiles": "Cc1cc(C)cc(NC(=O)CSc2oc(-c3ccccc3)nc2S(=O)(=O)c2ccc(Cl)cc2)c1", "max response, negative = inhibition": -6.39}
{"smiles": "COc1ccc(NC(=O)CCCc2nnc3n(CCC(C)C)c(=O)c4sccc4n23)c(OC)c1", "max response, negative = inhibition": -6.21}
{"smiles": "O=C(Nc1ccc2nc(SCC(=O)N3CCc4ccccc43)sc2c1)c1ccccc1F", "max response, negative = inhibition": -3.59}
{"smiles": "CCc1ccccc1NC(=O)CSc1nc(C)c(C(=O)Nc2ccccc2)c(-c2ccc(Cl)cc2)c1C#N", "max response, negative = inhibition": 4.27}
{"smiles": "COc1ccc(CCNC(=O)Cn2c(=O)n(-c3ccccc3)c(=O)c3c(C)c(C)sc32)cc1OC", "max response, negative = inhibition": -8.34}
